Out of some 69,000 compounds screened, about 8,600 (12%) showed an effect of 50% or more. The list comes from a sample in which strong results are over-represented; it also holds similar structures and randomly drawn compounds.

For this assay, the system named is Plasmodium berghei. In words: Screen against P. berghei liver stage (PbLuc), transformed with Luciferase, at 10uM. The format is functional, HepG2. The note with it: tested at 10 uM.
Consider `N#Cc1cccc(CN2CC[C@@H]3[C@@H]2CC(=O)N3Cc2ccncc2)c1`, for which the INHIBITION worked out at 29.9%.
Under `Cc1ccnn1CC(=O)Nc1cc(-c2ccncc2)[nH]n1` stands 63.4%; under `Cc1c(C(=O)N2CCC2)nnn1-c1ccc2ncccc2c1`, -24.8%.
Turning to `CC(C)(C)CN1Cc2cc3c(cc2NCCC1=O)OCO3`, the INHIBITION amounted to 52.5%.
Next, `COc1cccc(C(=O)N2CCCCC2c2nccs2)c1OC` (stereo not given): -7.35%; `COc1ccc(-c2cc3nn(CC(=O)NC(C)C)c(=O)n3c(C)n2)cc1`: 53.2%; `O=C(c1ccc[nH]1)N1CCOCC12CCCC2`: 40.9%.
Take `COCC(=O)N1CCCC1c1cc(Nc2nnc(C)s2)nc(C)n1` (stereo not given): the INHIBITION is on record as 18.2%.
Turning to `Cc1cc(C(=O)NCC(Cc2cccc(F)c2)N2CCCCC2=O)no1` (stereo not given), the INHIBITION is 34.9%.
Next, `Cc1ccsc1CN(C)Cc1nc2c(cnn2C)c(=O)[nH]1`: 26.3%; `CCCc1noc(C2CCN(C(=O)CCn3nc(C)cc3C)CC2)n1`: 36.6%.
As to `CCOC(=O)c1cnn(-c2cc(Oc3ccccc3C)ncn2)c1N`, the INHIBITION worked out at -35.9%.
As to `COCCn1ccc(NCc2scnc2C)n1`, the INHIBITION came to 17.7%.
Turning to `CCc1ccc(C(=O)N2CCCN(Cc3nccn3CC)CC2)s1`, the INHIBITION was determined as 8.47%.
Take `CS(=O)(=O)NC[C@H]1Cn2c(-c3ccc(Cl)cc3)cnc2CO1`: the INHIBITION is on record as 5.58%.
Consider `OC(c1ccccn1)C1CCN(Cc2cc3n(n2)CCNC3)CC1` (stereo not given), for which the INHIBITION is reported as 61.5%.
For the molecule `Cc1nc(N)sc1C(=O)N1CCC(C(O)Cc2ccccc2)CC1` (stereo not given), the INHIBITION turned out to be 46.7%.
Consider `COc1cccc(CC(=O)N2Cc3nccn3CC(CN(C)C)C2)c1` (stereo not given), for which the INHIBITION is given as 40.8%.
Next, `O=C(C1CCOCC1)N1C[C@H]2CC(OCc3ccccc3)C[C@H]2C1` (stereo not given in full): -25.3%; `CC(Cn1cccn1)NCc1csc(-c2ncccn2)n1` (stereo not given): -29.1%.
For the molecule `COc1ccc(CC2(CO)CCN(c3cc(N)ncn3)CC2)cc1`, the INHIBITION is given as 26.8%.
Under `Cc1nc2ccccc2n1Cc1cc(C(=O)N2C[C@@H](C)O[C@@H](C)C2)no1` stands 74%; under `O=C(c1ccccc1F)N(CCCO)S(=O)(=O)c1cccs1`, 37.7%; under `O=C(c1ccc(=O)[nH]n1)N1CCc2ccccc21`, 38.8%.
Take `Cc1nccn1CCC1CCCCN1Cc1cnc(N(C)C)nc1` (stereo not given): the INHIBITION stood at 33.3%.
Take `COCCN(Cc1ccc(C)cc1)Cc1nccn1C`: the INHIBITION worked out at 43.4%.
Under `Cc1nc(C2CCCN(c3ncc(Br)cn3)C2)no1` (stereo not given) stands 19.8%; under `Cc1ccc(C(CNC(=O)c2cc(CC(C)C)nn2C)N(C)C)cc1` (stereo not given), -28.8%; under `O=C(c1ccoc1)N1CCn2cnc(COCC3CC3)c2C1`, 56.7%.
For `CCn1nnc2c1C(COC)CN(Cc1cccs1)C2` (stereo not given), the INHIBITION was -0.113%.
Under `CC(C)CN1C[C@@H]2CN(c3cnccn3)C[C@@H]2C1=O` stands 21.3%; under `CCOC(=O)c1cnn(-c2cc(Oc3cccc(C)c3)ncn2)c1N`, 51.6%; under `Cc1noc(C)c1CN(C)Cc1cnc(N2CCOCC2)nc1`, 39.4%.
Next, `COc1ccc(C(CNC(=O)Nc2cc(C)nn2C)N(C)C)cc1` (stereo not given): 9.383%; `CC(=O)N1CCC(Cc2cnc(-c3c(C)nn(C)c3C)cn2)CC1`: -26.2%; `CCS(=O)(=O)N1C[C@H]2CN(c3cnn(C)c3)C(=O)[C@H]2C1`: 60%.
As to `Cc1nc(COC[C@H]2CCC[C@]23CN(C2CCOC2)CCO3)cs1` (stereo not given in full), the INHIBITION was 49.7%.
`OCCN1CCN(Cc2coc(-c3cccc(Cl)c3)n2)CC1`: the INHIBITION is listed as 33.3%.
Under `COc1ccc2c(c1)OCC(Cc1ccc(C)nc1N)C2` (stereo not given) stands 57.2%.
Next, `Cc1nc(C)c(C(=O)N2CCCC(c3cnccn3)C2)s1` (stereo not given): 11.1%; `COc1ccc(C2CCN(CCCC#N)CC2)cc1`: 63.5%.
Under `Cc1nn(C)c(C)c1CCC(=O)N1CCCC(n2cccn2)C1` (stereo not given) stands 16.9%; under `Cn1nccc1CNC(=O)Nc1cc(C(F)(F)F)c[nH]c1=O`, 55.1%.
`CCC(C#N)NC(=O)CCNC(=O)C(C)(C)C` (stereo not given): the INHIBITION is -0.991%.
Take `COc1ccc(C(=O)N(C)Cc2ncc(C)c(OC)c2C)c(OC)c1`: the INHIBITION is 1.11%.
In the case of `Cc1nc(C(C)(C)NC(=O)Nc2ccc(C#N)cc2)no1`, the INHIBITION is reported as 79.2%.
As to `CC(=O)c1c(O)n(C)c2ccc(C)cc12`, the INHIBITION was -10.5%.
As to `CC(=O)NCC(=O)N1CCOCC(Cc2ccc3c(ccn3C)c2)C1` (stereo not given), the INHIBITION is on record as -2.995%.
Next, `O=C(NCc1cccc(F)c1)NCC(O)c1cccc(F)c1` (stereo not given): -21.5%; `Cc1nc(NCC(O)CN2CCCCCC2)c2c(C)noc2n1` (stereo not given): 15.7%; `CC(C)OCCN1CCC(Nc2nccnc2C#N)CC1`: 33.1%.
Under `COC(=O)CNC(=O)c1sc(-c2ccc(Cl)s2)nc1C` stands -58%; under `N#Cc1ccnc(N2CCC(NCCN3CCCC3)CC2)c1`, 57.3%; under `Cc1cc(N)nc(C2(C)CCCN2C(=O)Cc2ccc(F)cc2)n1` (stereo not given), 29.2%.
On to `COCCN1C(=O)[C@@H]2CC[C@H]1CN(S(=O)(=O)c1cccc(Cl)c1)C2`, for which the INHIBITION is reported as 32.2%.
As for `c1ccc(CNC[C@H]2COCc3nc4cccnc4n32)cc1`, the INHIBITION is on record as 54.7%.
Next, `FC1(F)CCN(Cc2ccccn2)CC12CCN(c1ncccn1)C2` (stereo not given): 47.5%; `c1ccc(COCC2CN(Cc3ccsc3)Cc3nccn3C2)nc1` (stereo not given): 76.5%; `Fc1cnc(N2CCCn3cnc(COc4cccnc4)c3C2)nc1`: 4.68%.
Regarding `Cc1cc(=O)n2nc(Oc3ccc(Cl)c(C)c3)sc2n1`, the INHIBITION came to 16.3%.
Consider `CO[C@@H]1CC[C@H]2[C@H]1OCCN2C(=O)c1nn(C)c2ccccc12`, for which the INHIBITION was found to be -9.23%.
Next, `CN1[C@@H](c2ccccc2)[C@@H](C(=O)NCC2CCOCC2)C[C@@]1(C)C(=O)O`: 41.5%.
On to `CC(=O)N(Cc1ncc(C)o1)C1CCN(Cc2nnc(C3CC3)o2)C1` (stereo not given), for which the INHIBITION was 34.9%.
For the molecule `CCCC1CN(CCOc2ccccc2)C(=O)c2cccnc2O1` (stereo not given), the INHIBITION was 44.2%.
Under `COc1ccc(-c2nc3c([nH]2)CCNC3C(=O)O)c2ccccc12` (stereo not given) stands 55.4%; under `COc1ccc2c(c1)nc1n2[C@@H](CNCc2nccs2)COC1`, 8.52%; under `O=C(NC[C@H]1CCCO1)c1ccc(S(=O)(=O)N2C[C@H]3C[C@@H]2CN3)cc1`, 30.7%.
Turning to `Cc1ccc(C(=O)N2C[C@@H]3OCCN(CCN4CCCC4)[C@@H]3C2)cn1`, the INHIBITION amounted to 19.9%.
Next, `O=S(=O)(Cc1ccccc1F)NCCCN1CCCCC1`: 36.3%; `CN1CCOCC12CCN(C(=O)C1CCC1)CC2`: 22.3%.

The record behind these values is ChEMBL document CHEMBL4513216, “Probing the Open Global Health Chemical Diversity Library for Multistage-Active Starting Points for Next-Generation Antimalarials” (ACS Infect Dis, 2020).
